The whole screen tested about 5,500 compounds, of which about 2,000 (36%) were called active. Another 18% or so got no clear call; they are omitted. No stated cut-off is given here; in the data, active means normalized growth mostly below about 0.91 (no sharp cut-off); inconclusive means no clear call, values can overlap the other calls; inactive means mostly above about 0.92. Some of the results follow.
Experiment: chemical genetic growth profiling, strain panel (AID 1159580);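 further: tested at 20 µM; growth read once vehicle control cultures reached saturation at 30 °C; 1 = growth at the plate median or of vehicle wells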
Conditions: S. cerevisiae deletion strains, growth OD

Measured: normalized growth

CC(C)(O)[C@@H]1Cc2cc3ccc(=O)oc3cc2O1
inactive: locus YBR021W, strain FUR4, stronger effect = lower value 1.03 | locus YBR229C, strain ROT2, stronger effect = lower value 1 | locus YCL029C, strain bik1, stronger effect = lower value 1.01 | locus YDL035C, strain GPR1, stronger effect = lower value 1.02 | locus YDL074C, strain BRE1, stronger effect = lower value 1.04 | locus YDL101C, strain DUN1, stronger effect = lower value 1.01 | locus YDL134C, strain PPH21, stronger effect = lower value 1 | locus YDL185W, strain tfp1, stronger effect = lower value 1.02 | locus YDL192W, strain arf1, stronger effect = lower value 1.03 | locus YDR101C, strain arx1, stronger effect = lower value 1 | locus YDR150W, strain NUM1, stronger effect = lower value 1 | locus YDR162C, strain NBP2, stronger effect = lower value 0.989 | locus YDR318W, strain mcm21, stronger effect = lower value 1.01 | locus YDR388W, stronger effect = lower value 1.01 | locus YDR502C, strain sam2, stronger effect = lower value 1.04 | locus YEL061C, strain CIN8, stronger effect = lower value 1 | locus YER110C, stronger effect = lower value 1.01 | locus YER155C, strain BEM2, stronger effect = lower value 1 | locus YER167W, strain BCK2, stronger effect = lower value 1.02 | locus YGL078C, strain dbp3, stronger effect = lower value 1.01 | locus YGL086W, strain mad1, stronger effect = lower value 1.03 | locus YGL248W, strain PDE1, stronger effect = lower value 1.01 | locus YGR078C, strain PAC10, stronger effect = lower value 1 | locus YGR135W, strain pre9, stronger effect = lower value 0.996 | locus YGR229C, strain SMI1, stronger effect = lower value 1.04 | locus YGR252W, strain gcn5, stronger effect = lower value 0.991 | locus YHR030C, strain SLT2, stronger effect = lower value 1.01 | locus YHR079C, strain IRE1 (second series), stronger effect = lower value 1 | locus YHR094C, strain hxt1, stronger effect = lower value 1.01 | locus YHR129C, strain ARP1, stronger effect = lower value 1.01 | locus YHR200W, strain rpn10, stronger effect = lower value 1.03 | locus YIL066C, strain RNR3, stronger effect = lower value 1.01 | locus YIL073C, strain SPO22, stronger effect = lower value 1.02 | locus YIL125W, strain kgd1, stronger effect = lower value 1.02 | locus YIR030C, strain dcg1, stronger effect = lower value 1.02 | locus YJL095W, strain BCK1, stronger effect = lower value 1.03 | locus YJL134W, strain LCB3, stronger effect = lower value 1.02 | locus YJL168C, strain set2, stronger effect = lower value 1.03 | locus YJL187C, strain SWE1 (second series), stronger effect = lower value 1.01 | locus YJR043C, strain POL32, stronger effect = lower value 1.01 | locus YJR075W, strain HOC1, stronger effect = lower value 1.01 | locus YKL009W, strain mrt4, stronger effect = lower value 1.01 | locus YKL068W, stronger effect = lower value 1.02 | locus YKL085W, strain MDH1 (second series), stronger effect = lower value 1 | locus YKL085W, strain MDH1, stronger effect = lower value 1 | locus YKR001C, strain vps1, stronger effect = lower value 1.01 | locus YLR039C, strain RIC1, stronger effect = lower value 1.01 | locus YLR058C, strain SHM2, stronger effect = lower value 1.01 | locus YLR102C, strain apc9, stronger effect = lower value 1.02 | locus YLR262C, strain YPT6, stronger effect = lower value 0.995 | locus YLR268W, strain sec22, stronger effect = lower value 1.03 | locus YLR330W, strain CHS5, stronger effect = lower value 1.01 | locus YLR342W, strain FKS1 (second series), stronger effect = lower value 1.07 | locus YLR371W, strain rom2, stronger effect = lower value 1.02 | locus YLR418C, strain cdc73, stronger effect = lower value 0.989 | locus YML016C, strain PPZ1, stronger effect = lower value 1.01 | locus YML032C, strain rad52, stronger effect = lower value 1.02 | locus YML124C, strain tub3, stronger effect = lower value 1.02 | locus YMR078C, strain ctf18, stronger effect = lower value 1.03 | locus YMR223W, strain ubp8, stronger effect = lower value 0.997 | locus YMR307W, strain GAS1, stronger effect = lower value 1.1 | locus YNL067W, strain RPL9B, stronger effect = lower value 0.999 | locus YNL128W, strain TEP1, stronger effect = lower value 1.02 | locus YNL233W, strain BNI4, stronger effect = lower value 1.02 | locus YNL250W, strain rad50, stronger effect = lower value 1 | locus YNL271C, strain bni1, stronger effect = lower value 1 | locus YNL298W, strain CLA4, stronger effect = lower value 1.01 | locus YNL307C, strain MCK1, stronger effect = lower value 1.03 | locus YNL322C, strain KRE1, stronger effect = lower value 1.01 | locus YNR052C, strain pop2, stronger effect = lower value 1.01 | locus YOL012C, strain htz1 1.44 | locus YOL147C, strain pex11, stronger effect = lower value 1.01 | locus YOR061W, strain CKA2, stronger effect = lower value 1.01 | locus YOR069W, strain VPS5, stronger effect = lower value 1.01 | locus YOR136W, strain idh2, stronger effect = lower value 1.02 | locus YOR144C, strain elg1, stronger effect = lower value 1 | locus YOR184W, strain ser1, stronger effect = lower value 1 | locus YOR316C, strain cot1, stronger effect = lower value 1.05 | locus YPL241C, strain CIN2, stronger effect = lower value 1.01 | locus YPR119W, strain clb2, stronger effect = lower value 1.02 | locus YPR141C, strain kar3, stronger effect = lower value 1.01 | locus YPR163C, strain tif3, stronger effect = lower value 1.01 | locus YPR167C, strain met16, stronger effect = lower value 1.03 | strain wtn01, stronger effect = lower value 1.05

— PubChem BioAssay AID1159580 (chemical genetic matrix, 2015)
